Results taken from PubChem BioAssay (Tox21).
Inconclusive results are not listed. Where a call stands in place of a potency, no number is given. The source made the active and inactive calls. Calls come from the whole dose curve; as a rule, active = well fitted inhibition curve with a large enough effect in the signal ratio in the repeat runs (not every such curve was filed as active); inconclusive = weak or mixed curves, or effect the other way; inactive = flat fitted curve, though single readings scatter; the % refers to the signal ratio.

Assay: cAMP Responsive Elements (CRE) small molecule antagonists, cell-based qHTS assay (AID 1963591)
Settings: CRE-bla HEK293T, beta-lactamase FRET ratio; series mostly up to 92.4 µM
Source text: U.S. Tox21 Program National Center for Advancing Translational Sciences [NCATS] Division of Preclinical Innovation [DPI] U.S. Environmental Protection Agency [EPA] National Institutes of Environmental Health Sciences [NIEHS] National Toxicology Program [NTP] U.S. Food and Drug Administration [FDA] Tox21 Assay Overview: CREB (cyclic-AMP Responsive Element Binding Protein) is a cellular transcription factor. It binds to certain DNA sequences called cAMP Responsive Elements (CRE) and regulates the transcription of the genes. […] This cell line can be used to find agonists/antagonists of the cyclic AMP signaling pathway. The activation of the report gene under culture conditions can be detected by fluorescence intensity. This cell line has been used to screen the Tox21 10K compound library to […].
Tox21 Assay Protocol Summary: CRE-bla Hek 293T cells were suspended in assay medium (DMEM containing 10% dialyzed FBS, 0.1 mM NEAA, 1 mM sodium pyruvate and 25 mM HEPES) and dispensed at 2,000 cells/4 uL /well into 1536-well black wall/clear bottom plates using a Multidrop Combi (ThermoFisher Scientific, Waltham, MA) dispenser. After the assay plates were incubated at 37 C/5% CO2 for 18 hrs, 23 nL of compounds dissolved in DMSO, positive controls or DMSO only was transferred to the assay plate by a pintool workstation (Kalypsys, San Diego, CA), followed by addition of 1 […] uL of 1.25uM NKH477 (0.25 uM as final concentration) in assay medium using a Flying Reagent Dispenser (Aurora Discovery, San Diego, CA). The plates were incubated at 37 C and 5% CO2 for 3 hrs. Then 1 uL of LiveBLAzer B/G FRET substrate (Invitrogen, Carlsbad, CA) was added to each well using Bioraptr Flying Reagent Dispenser (FRD, Aurora Discovery, San Diego, CA). The plates were incubated at room temperature for 2 h.

SMILES | Potency | activity change, negative = inhibition
NNC(=O)CCCCC(=O)NN | inactive | –
CCOC(=O)CC(=O)C(=O)OCC | inactive | –
CCCCCCCCCCCCCCCCCCCl | – | -6.83% [at 8.39 µM] (inactive)
CCCCC(CC)COC(=O)c1ccccc1 (stereo not given) | inactive | –
O=C1CCCCC1C1CCCCC1 (stereo not given) | inactive | –
CC(=O)c1ccc[nH]1 | inactive | –
c1cnc(N2CCN(Cc3ccc4c(c3)OCO4)CC2)nc1 | inactive | –
O=CNc1ccccc1 | inactive | –
CN1[C@@H]2CC(OC(=O)[C@H](CO)c3ccccc3)C[C@H]1[C@@H]1O[C@@H]12 (stereo not given in full) | inactive | –
CC(CN)CC(C)(C)CCN (stereo not given) | inactive | –
c1ccc(-c2ccccc2-c2ccccc2)cc1 | inactive | –
CO/N=C1\CN(c2nc3c(cc2F)c(=O)c(C(=O)O)cn3C2CC2)CC1CN (stereo not given) | inactive | –
C=Cc1ccc(O)c(OC)c1 | inactive | –
O=C1OC(=O)c2cc(Oc3ccc4c(c3)C(=O)OC4=O)ccc21 | inactive | –
COc1cc(C)nc(-n2nc(C)cc2OC)n1 | inactive | –
Nc1ccc(F)cc1 | inactive | –
C1CCC2(CCCCO2)OC1 | inactive | –
Fc1ccccc1 | inactive | –
Nc1ccc(O)c(N)c1 | inactive | –
CCCCCCCCCOC(=O)CCCCC(=O)OCCCCCCC | inactive | –

SMILES | Potency | activity change, negative = inhibition
CCCCC=O | inactive | –
Clc1cccc(-c2cc(Cl)cc(Cl)c2)c1 | inactive | –
C=CCCCCCCCCOC(C)=O | inactive | –
CCC(CC)Nc1ccc(C)c(C)c1 | inactive | –
COc1ccc(NC(=O)CC(C)=O)cc1 | inactive | –
CC(C)CCOCc1ccccc1 | inactive | –
C[C@@H](c1ncncc1F)C(O)(Cn1cncn1)c1ccc(F)cc1F (stereo not given in full) | inactive | –
CC1=Nc2ccccc2C1(C)C | inactive | –
NC(=O)c1c(Cl)cccc1Cl | inactive | –
O=C1c2ccccc2C(=O)c2c1ccc(O)c2O | inactive | –
CCCCCCCCCCOC(=O)c1ccccc1C(=O)OCCCCCCCC | inactive | –
N[C@@H](CCC(=O)O)C(=O)O | inactive | –
CCCCN(CCO)CCCC | inactive | –
O=C(/C=C/c1ccccc1)OCCc1ccccc1 | inactive | –
COP(=O)(OC)OC(c1ccc(Cl)cc1)P(=O)(OC)OC (stereo not given) | inactive | –
CCc1cc(Cc2cc(CC)c(N)c(CC)c2)cc(CC)c1N | inactive | –
Nc1nc(F)nc2c1ncn2[C@@H]1O[C@H](CO)[C@@H](O)[C@@H]1O | inactive | –
C1CCC2=NCCCN2CC1 | inactive | –
O=S(=O)(Oc1ccc(Cl)cc1)c1ccccc1 | inactive | –
CC1=C(C(=O)O)N2C(=O)[C@@H](NC(=O)[C@H](N)C3=CCC=CC3)[C@H]2SC1 | inactive | –
